# According to PubChem BioAssay (EPA / NIEHS):
# The source made the active and inactive calls. How the source made its calls: active means hit-call score of the fitted dose curve at least 0.9, where 1 is the maximum; inactive means score below 0.9.
# Read-out: Alpha-fetoprotein (AFP) gene, AFP (gene 174)
# Test: LTEA_HepaRG_AFP: Life Technologies and Expression Analysis (LTEA) Assay for Alpha-fetoprotein (AFP) gene using HepaRG (AID 2283472);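 on AC50: AFP transcript by TaqMan qRT-PCR normalized to ACTB GAPDH and POLR2A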
# Conditions: mRNA level, 48 h; actives raise or lower the signal
# Description: It is a marker of Undifferentiated hepatocyte.Data from the assay component LTEA_HepaRG_AFP was analyzed into 1 endpoint. This assay endpoint, LTEA_HepaRG_AFP, was analyzed with bidirectional fitting relative to DMSO as the negative control and baseline of activity. Using a type of inducible reporter, measures of mRNA induction for gain or loss-of-signal activity can be used to understand regulation of transcription factor activity. To generalize the intended target to other relatable targets, this assay endpoint is annotated to the background measurement intended target family, where the subfamily is assay control.
# A total of 1060 chemcials from the ToxCast library were tested in eight-point concentration-response experiments. Cell culture and cytotoxicity assays were conducted at Thermo Fisher Scientific's Custom Services facility (Madison, WI). A single lot of human HepaRG cells (Thermo Fisher Scientific, Frederick, MD) was used for the cell culture experiments. 96-well format collagen type I coated plates of human HepaRG cells were prepared using established methods. Briefly, cryopreserved HepaRG cells were thawed, plated at a density of approximately 100,000 cells/well in HepaRG Thaw, Plate, and General Purpose media (HPRG770, Thermo Fisher Scientific), and incubated for 48 hours. 0.5% DMSO was selected as vehicle control to balance the requisite need of DMSO in HepaRG cultures to maintain differentiation (for example, baseline metabolism, proportions of hepatocytes vs. cholangiocytes), while enabling further hepatic receptor pathway activation (for example, PXR and CAR) in response to chemical exposure. 48 hours after plating, the culture medium was replaced with HepaRG Serum-Free Incudtion Media. Cells were exposed to each test chemical in duplicate and maintained in CO2 incubators for another 48 hours. Chemical plates were thawed to room temperature and 200x concentrations of treatment groups were prepared. 8-point conentration-reponse curves were made with the highest exposure at 100 uM, followed by half-log dilutions, all in 0.5% DMSO. Each test plate contained variouse controls, induction positive controls (1mM phenobarbital), cytotoxicity positive controls ([…] aflatoxin B1), vehicle controls (0.5% DMSO), and total lysis controls (0.5% DMSO). Cell morphology images were taken using an Essen IncuCyte FLR automated microscope, with six 96-well plates imaged in about 24 minutes. Images were captured and exported and JPEG files. Spent culture media was transfered to black-well plates for the LDH assay, and remaining media was sorted at -80 C for later use. Cells were treated with RLT buffer and frozen until shipped for gene expression analysis. Total RNA was isolated from the cell suspension in 75 uL of Buffer RLT (Qiagen, Germantown, MD 20874) by Quintiles/Expression Analysis (Durham, NC) using a custom isolation procedure. Total RNA from each plate well was transferred to a preamplification plate. Fluidigm's 96.96 Dynamic ArrayTM (Fluidigm, Amsterdam, the Netherlands) technology was used for gene expression analyses by quantitative reverse transcription polymerase chain reaction (qRT-PCR, performed by Quintiles/Expression Analysis, Durham, NC)89. Standard TaqManTM Assays (Applied Biosystems/ThermoFisher Scientific, Foster City, CA) were used to assess the expression of 93 genes selected based on their selectivity and sensitivity to important hepatic receptors known to be modulated by environmental chemicals; importance in human hepatocyte functionality; and hepatotoxicity. Three "housekeeping" endogenous control genes were also included and used for normalization: actin beta (ACTB), Glyceraldehyde 3 phosphate dehydrogenase (GAPDH) and RNA Polymerase II Subunit A (POLR2A). qRT-PCR was conducted according to the manufacturer's protocol.
SMILES,outcome,AC50
CCCCCCCCCC,inactive,
COc1cc(C(C)C)c2c(c1)S(=O)(=O)N(COc1cc(=O)n3cccc(OCCN4CCCCC4)c3n1)C2=O,,19.5 µM (active)
c1ccc2c(c1)-c1cccc3c1c-2cc1ccccc13,,17.2 µM (active)
Cc1ccc(S(=O)(=O)NC(=O)NN2CCCCCC2)cc1,inactive,
c1ccc2cc3ccccc3cc2c1,inactive,
NC(=O)N(O)[C@@H]1COc2cc(OCc3ccccc3)ccc21,inactive,
OC[C@H]1O[C@@H]2O[C@H]3[C@H](O)[C@@H](O)[C@@H](O[C@H]4[C@H](O)[C@@H](O)[C@@H](O[C@H]5[C@H](O)[C@@H](O)[C@@H](O[C@H]6[C@H](O)[C@@H](O)[C@@H](O[C@H]7[C@H](O)[C@@H](O)[C@@H](O[C@H]1[C@H](O)[C@H]2O)O[C@@H]7CO)O[C@@H]6CO)O[C@@H]5CO)O[C@@H]4CO)O[C@@H]3CO,inactive,
CCOc1ccc2[nH]cc(C(=O)NCc3ccccc3)c(=O)c2n1,,81.3 µM (active)
CCOC(N)=O,inactive,
C=CN1CCCC1=O,inactive,
CCCCOC(=O)c1ccccc1,inactive,
CCCC(CCC)C(=O)O,inactive,
O=S(=O)(O)c1ccc(N=Nc2c(O)ccc3cc(S(=O)(=O)O)ccc23)cc1,inactive,
O=C(O)c1cccc(C[C@@H]2COc3ccc(OCc4nc5cc(F)ccc5s4)cc3[C@@H]2O)c1,,68.7 µM (active)
OC(Cn1cncn1)(Cn1cncn1)c1ccc(F)cc1F,inactive,
CC(C)CC(C)O (stereo not given),inactive,
NC(N)=O,inactive,
NC(=O)N1c2ccccc2C=Cc2ccccc21,inactive,
CNC(C)=O,inactive,
COc1cc2c(c(OC)c1OC)-c1ccc(OC)c(=O)cc1[C@@H](NC(C)=O)CC2,,0.148 µM (active)

SMILES,outcome,AC50
COCc1nnc(-c2ccc[n+]([O-])c2)n1-c1c(Cl)c(Cl)cc2[nH]c(=O)c(=O)[nH]c12,inactive,
CC(C)CCCCCCOC(=O)C1CCCCC1C(=O)OCCCCCCC(C)C (stereo not given),inactive,
CCc1cccc(CC)c1N,inactive,
CCCc1ccccc1,inactive,
OC[C@H]1O[C@@](CO)(O[C@H]2O[C@H](CO)[C@@H](O)[C@H](O)[C@H]2O)[C@@H](O)[C@@H]1O,inactive,
CC(C)C(=O)Nc1ccc([N+](=O)[O-])c(C(F)(F)F)c1,,58.5 µM (active)
CC1(C)C(=O)N(Cl)C(=O)N1Cl,inactive,
CCn1nc(C)c2c1C(=O)NCC(c1ccc(O)cc1)=N2,inactive,
OCC(CO)(CO)CO,inactive,
OCCOCCOCCO,inactive,
OCCNCCO,,50 µM (active)
Cn1c(=O)c2[nH]cnc2n(C)c1=O,inactive,
CC(C)c1nnc2ccc(-c3ocnc3-c3cc(F)ccc3F)cn12,,50 µM (active)
Cn1cc[nH]c1=S,inactive,
OC(CCl)CCl,inactive,
CCCOc1ccc(S(=O)(=O)N2CCN(CC)CC2)cc1-c1nc2c(CC)n(Cc3ccccn3)nc2c(=O)[nH]1,,26.9 µM (active)
CCCCN1C(=O)[C@@H]([C@H](O)C2CCCCC2)NC(=O)C12CCN(Cc1ccc(Oc3ccc(C(=O)O)cc3)cc1)CC2,,3 µM (active)
C[C@@H](Oc1ccc(CNC(=O)c2cccnc2Oc2ccc3c(c2)OCO3)c(F)c1)C(=O)O,inactive,
CCCCCCCCCCCCCCCCOS(=O)(=O)O,,41.2 µM (active)
NC(=O)NN=Cc1ccc([N+](=O)[O-])o1,inactive,
